Records with an inconclusive call do not appear. Entries that show only a call come without a potency. Active and inactive are the calls of the source. Unless noted, the call rests on the fitted dose curve; in most records, active means well fitted cell-killing curve with a large enough effect in the repeat runs; inconclusive means weak or mixed curves, or effect the other way; inactive means flat fitted curve, though single readings scatter.

The values that follow come from PubChem BioAssay (Tox21).

Estrogen receptor beta (Homo sapiens), sequence (Q92731 whole entry, looked up): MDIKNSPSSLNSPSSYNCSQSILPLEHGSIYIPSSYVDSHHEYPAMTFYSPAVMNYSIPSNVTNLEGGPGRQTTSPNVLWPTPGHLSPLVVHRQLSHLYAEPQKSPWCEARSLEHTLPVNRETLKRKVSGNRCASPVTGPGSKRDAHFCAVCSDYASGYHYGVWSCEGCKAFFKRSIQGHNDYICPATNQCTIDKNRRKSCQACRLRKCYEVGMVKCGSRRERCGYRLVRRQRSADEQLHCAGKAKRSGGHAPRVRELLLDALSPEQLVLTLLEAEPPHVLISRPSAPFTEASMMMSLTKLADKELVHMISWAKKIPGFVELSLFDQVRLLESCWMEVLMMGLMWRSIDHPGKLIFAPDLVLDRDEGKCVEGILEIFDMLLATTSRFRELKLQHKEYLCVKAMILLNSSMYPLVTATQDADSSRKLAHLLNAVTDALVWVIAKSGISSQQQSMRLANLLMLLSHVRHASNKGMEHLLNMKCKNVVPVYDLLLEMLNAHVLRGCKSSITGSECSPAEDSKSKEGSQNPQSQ

One test concerns the target Estrogen receptor beta (Homo sapiens) (UniProt Q92731). The experiment in a line: qHTS assay to identify small molecule antagonists of the estrogen receptor beta (ER-beta) signaling pathway (AID 1259378; active means well fitted inhibition curve with a large enough effect in the signal ratio in the repeat runs, not every such curve was filed as active; the % refers to the signal ratio). As to conditions: ER-beta-UAS-bla HEK293T, beta-lactamase FRET ratio, 16 h; series mostly up to 92.4 µM. Put shortly:
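Antagonist mode: compounds added to beta-lactamase reporter HEK293T ER-beta-UAS cells stimulated with E2 (1nM final), 16 hr at 37C. LiveBLAzer B/G FRET substrate, 2 hours room temperature, fluorescence read-out.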
A general note: Quantitative high-throughput screening tests each substance at several concentrations.
Take `Nc1nc(-c2ccc([N+](=O)[O-])cc2)cs1`: the Potency entry is “inactive”.
For the compound `Cc1cccc(C)c1NC(=O)c1cc(S(N)(=O)=O)c(Cl)cc1O`, the Potency result is “inactive”.
As for `CCCCCCCCCCCCCOC(=O)CCSCCC(=O)OCCCCCCCCCCCCC`, the activity, negative = inhibition was -0.0397% [at 19 µM] (inactive).
In the case of `CC(=O)N[C@@H](Cc1ccc(O)cc1)C(=O)O`, the Potency result is “inactive”.
On the same count and under the same terms, the value for `CCN(CC)CCOC(=O)C(c1ccccc1)c1ccccc1` was “inactive”; that for `CC(=O)OCC1=C(C(=O)O)N2C(=O)[C@@H](NC(=O)CSc3ccncc3)[C@H]2SC1` was “inactive”; that for `SCCc1cnccn1` was “inactive”.
For `O=C1OC(=O)c2c(Br)c(Br)c(Br)c(Br)c21`, the Potency result is “inactive”.
Turning to `OCC(CO)n1cnc(-c2ccc(F)cc2)c1-c1ccnc(Oc2ccccc2)n1`, the Potency entry was “inactive”.
Still for that read-out and setting: for `C1CCCCC1` the value was “inactive”; for `O=C(O)CCCc1c[nH]c2ccccc12`, “inactive”.
Same read-out and setting: the value for `CCN(CC)CC(=O)Nc1c(C)cccc1C(=O)OC` was “inactive”.
The same measure, in the same setting: for `CC1CCCO1` (stereo not given) the value was “inactive”.
Turning to `[Cl][Nd]([Cl])[Cl]`, the Potency result was “inactive”.
For `CC1=CC[C@@]23C[C@@H]1C(C)(C)[C@@H]2CC[C@H]3C`, the Potency result is “inactive”.
Still for that read-out and setting: the value for `CCNc1nc(N)nc(Cl)n1` was “inactive”; that for `Nc1ccn([C@H]2CS[C@@H](CO)O2)c(=O)n1` was “inactive”; that for `Nc1ccc(S(=O)(=O)NCc2ccccc2)cc1` was “inactive”.
The same measure, in the same setting: the value for `CCN(CC)C(=O)N1CCN(C)CC1` was “inactive”; that for `CC(=O)OCC(=O)[C@@]1(OC(C)=O)[C@@H](C)C[C@H]2[C@@H]3C[C@H](F)C4=CC(=O)C=C[C@]4(C)[C@@]3(F)[C@@H](O)C[C@@]21C` was “inactive”; that for `CCCCCCOC(=O)CCCCC` was “inactive”.
The same measure, in the same setting: the value for `O=C(O)CCC(=O)OC[C@@H](NC(=O)C(Cl)Cl)[C@H](O)c1ccc([N+](=O)[O-])cc1` was “inactive”.

Tested on in the next test: not listed separately
Briefly: qHTS assay to identify small molecule agonists of the androgen receptor (AR) signaling pathway in the presence of an antagonist - cell viability counter screen (AID 1259379).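 Further: MDA-kb2 human breast cancer cells carrying an MMTV luciferase reporter; nearly all actives have a fitted effect of over 25% in size.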 As to conditions: MDA-kb2 viability, CellTiter-Fluor, 16 h; series mostly up to 92.4 µM. Put shortly: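 MDA-kb2 cells (MMTV-luciferase, AR/GR), 3,000/well, 5 h attachment, then 3.0 µM nilutamide (final) and compounds at 15 concentrations. Viability by CellTiter-Fluor fluorescence after 16 h at 37 °C, 0% CO2, in the reporter wells.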
On to `Nc1nc(-c2ccc([N+](=O)[O-])cc2)cs1`, for which the Potency entry was “inactive”.
On the same count and under the same terms, for `Cc1cccc(C)c1NC(=O)c1cc(S(N)(=O)=O)c(Cl)cc1O` the value was “inactive”.
For the compound `CCCCCCCCCCCCCOC(=O)CCSCCC(=O)OCCCCCCCCCCCCC`, the activity change, negative = cytotoxicity is -0.499% [at 19 µM] (inactive).
As to `CC(=O)N[C@@H](Cc1ccc(O)cc1)C(=O)O`, the Potency result is “inactive”.
On the same count and under the same terms, for `CCCCCC` the value was “inactive”; for `Cc1ccccc1S(N)(=O)=O`, “inactive”.
Regarding `CCN(CC)CCOC(=O)C(c1ccccc1)c1ccccc1`, the Potency entry was “inactive”.
As to `O=S(=O)(O)CO`, the Potency result was “inactive”.
For the compound `CC(=O)OCC1=C(C(=O)O)N2C(=O)[C@@H](NC(=O)CSc3ccncc3)[C@H]2SC1`, the Potency entry is “inactive”.
As for `O=C(O)CN1C(=O)c2cccc3cccc(c23)C1=O`, the Potency entry is “inactive”.
Still for that read-out and setting: for `SCCc1cnccn1` the value was “inactive”; for `COc1ccc(C)cc1`, “inactive”.
On the same count and under the same terms, for `CC(C)c1ccc(C(=O)N=C(N)N)cc1S(C)(=O)=O` the value was “inactive”.
Same read-out and setting: the value for `O=C1OC(=O)c2c(Br)c(Br)c(Br)c(Br)c21` was “inactive”.
For `OCC(CO)n1cnc(-c2ccc(F)cc2)c1-c1ccnc(Oc2ccccc2)n1`, the Potency result was “inactive”.
The same measure, in the same setting: for `C1CCCCC1` the value was “inactive”.
The same measure, in the same setting: the value for `Cc1c[nH]c2ccccc12` was “inactive”.
In the case of `O=C(O)CCS`, the Potency result was “inactive”.
For the compound `Cc1ccc2nc(N)[nH]c(=O)c2c1Sc1ccncc1`, the Potency entry was “inactive”.
Same read-out and setting: for `O=C(O)CCCc1c[nH]c2ccccc12` the value was “inactive”; for `CCCCCCCC(=O)Oc1c(Br)cc(C#N)cc1Br`, “inactive”.
On the same count and under the same terms, the value for `CCN(CC)CC(=O)Nc1c(C)cccc1C(=O)OC` was “inactive”.
The same measure, in the same setting: for `CC(C)N=C=NC(C)C` the value was “inactive”; for `CC1CCCO1` (stereo not given), “inactive”; for `[Cl][Nd]([Cl])[Cl]`, “inactive”.
With `CC1=CC[C@@]23C[C@@H]1C(C)(C)[C@@H]2CC[C@H]3C`, the Potency result is “inactive”.
Turning to `COc1ccc(/C=C/C(=O)c2ccc(OC)cc2OC)cc1`, the Potency result was “inactive”.
The same measure, in the same setting: for `CCNc1nc(N)nc(Cl)n1` the value was “inactive”; for `COC(CC(C)CCCC(C)(C)O)OC` (stereo not given), “inactive”.
Regarding `CC(=O)NNC(C)=O`, the Potency entry was “inactive”.
As to `Nc1ccn([C@H]2CS[C@@H](CO)O2)c(=O)n1`, the Potency entry was “inactive”.
On the same count and under the same terms, the value for `Nc1ccc(S(=O)(=O)NCc2ccccc2)cc1` was “inactive”.
Still for that read-out and setting: for `CCN(CC)C(=O)N1CCN(C)CC1` the value was “inactive”; for `CC(C)(C)S`, “inactive”.
Regarding `CCOC(=O)N1CCC(Nc2ccc(Cl)cc2N)CC1`, the Potency result is “inactive”.
Take `CC(=O)OCC(=O)[C@@]1(OC(C)=O)[C@@H](C)C[C@H]2[C@@H]3C[C@H](F)C4=CC(=O)C=C[C@]4(C)[C@@]3(F)[C@@H](O)C[C@@]21C`: the Potency result was “inactive”.
On to `CCCCCCOC(=O)CCCCC`, for which the Potency entry is “inactive”.
Regarding `CC/C=C\C/C=C\C/C=C\CCCCCCCC(=O)OCC`, the Potency entry was “inactive”.
Same read-out and setting: the value for `O=C(O)CCC(=O)OC[C@@H](NC(=O)C(Cl)Cl)[C@H](O)c1ccc([N+](=O)[O-])cc1` was “inactive”.

Tested on in a further test: not listed separately
Briefly: qHTS assay to identify small molecule agonists of the estrogen receptor beta (ER-beta) signaling pathway - cell viability counter screen (AID 1259380). Further: nearly all actives have a fitted effect of over 30% in size. As to conditions: ER-beta-bla HEK293T viability, CellTiter-Glo luminescence, 16 h; series mostly up to 92.4 µM. The essentials: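 ER-beta-UAS-bla HEK293T cells in medium with 2% charcoal-stripped FBS, pre-incubated 6 hr, then treated 16 hr at 37C. Cytotoxicity read in the same wells by CellTiter-Glo luminescence after 30 min at room temperature.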
In the case of `Nc1nc(-c2ccc([N+](=O)[O-])cc2)cs1`, the Potency result was “inactive”.
On to `Cc1cccc(C)c1NC(=O)c1cc(S(N)(=O)=O)c(Cl)cc1O`, for which the Potency entry is “inactive”.
On to `CCCCCCCCCCCCCOC(=O)CCSCCC(=O)OCCCCCCCCCCCCC`, for which the activity change, negative = cytotoxicity was 4.18% [at 19 µM] (inactive).
For the compound `CC(=O)N[C@@H](Cc1ccc(O)cc1)C(=O)O`, the Potency entry was “inactive”.
Still for that read-out and setting: for `CCCCCC` the value was “inactive”.
In the case of `Cc1ccccc1S(N)(=O)=O`, the Potency entry is “inactive”.
Still for that read-out and setting: the value for `O=S(=O)(O)CO` was “inactive”; that for `CC(=O)OCC1=C(C(=O)O)N2C(=O)[C@@H](NC(=O)CSc3ccncc3)[C@H]2SC1` was “inactive”; that for `O=C(O)CN1C(=O)c2cccc3cccc(c23)C1=O` was “inactive”.
On to `COc1ccc(C)cc1`, for which the Potency entry is “inactive”.
Consider `CC(C)c1ccc(C(=O)N=C(N)N)cc1S(C)(=O)=O`, for which the Potency entry was “inactive”.
`OCC(CO)n1cnc(-c2ccc(F)cc2)c1-c1ccnc(Oc2ccccc2)n1`: the Potency result is “inactive”.
Same read-out and setting: the value for `C1CCCCC1` was “inactive”; that for `Cc1c[nH]c2ccccc12` was “inactive”; that for `O=C(O)CCS` was “inactive”.
Same read-out and setting: for `O=C(O)CCCc1c[nH]c2ccccc12` the value was “inactive”.
Still for that read-out and setting: for `CCN(CC)CC(=O)Nc1c(C)cccc1C(=O)OC` the value was “inactive”; for `CC1CCCO1` (stereo not given), “inactive”; for `[Cl][Nd]([Cl])[Cl]`, “inactive”.
Regarding `CC1=CC[C@@]23C[C@@H]1C(C)(C)[C@@H]2CC[C@H]3C`, the Potency entry is “inactive”.
The same measure, in the same setting: the value for `CCNc1nc(N)nc(Cl)n1` was “inactive”; that for `COC(CC(C)CCCC(C)(C)O)OC` (stereo not given) was “inactive”; that for `CC(=O)NNC(C)=O` was “inactive”.
Consider `Nc1ccn([C@H]2CS[C@@H](CO)O2)c(=O)n1`, for which the Potency result is “inactive”.
For `CCN(CC)C(=O)N1CCN(C)CC1`, the Potency entry was “inactive”.
`CC(C)(C)S`: the Potency result was “inactive”.
Same read-out and setting: the value for `CCOC(=O)N1CCC(Nc2ccc(Cl)cc2N)CC1` was “inactive”.
Still for that read-out and setting: the value for `CCCCCCOC(=O)CCCCC` was “inactive”; that for `O=C(O)CCC(=O)OC[C@@H](NC(=O)C(Cl)Cl)[C@H](O)c1ccc([N+](=O)[O-])cc1` was “inactive”.
